This is an account of results in PubChem BioAssay (NCI).

What all share (experiment): NCI-60 one-dose screen, 48 h (100 = growth as untreated, 0 = no growth, -100 = all killed)
Conditions in all cases: 10 µM unless noted

The subject of experiment [1] is HCT-15 colon.
Experiment [2] deals with HT29 colon.
Experiment [3] relates to SNB-75 CNS.
Experiment [4] deals with SNB-19 CNS.
The test system of experiment [5] is U251 CNS.
For experiment [6], the system named is PC-3 prostate.
In experiment [7] the test system is SK-MEL-5 melanoma.
In experiment [8] the test system is UACC-62 melanoma.
The test system of experiment [9] is LOX IMVI melanoma.
The test system of experiment [10] is SK-MEL-28 melanoma.

About 83,000 compounds went through this panel and 20% of them were active in at least one assay; those are over-represented in the sample as a whole.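 Single-concentration screen, 48 h exposure, 96-well plates. Endpoint: percent growth. Below 10 = active.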 Calls of active or inactive are those of the source.

As for `CC(c1ccccc1)N1C(=O)/C(=C/c2csc(C#N)n2)SC1=S` (stereo not given), the growth in [1] is 76.1% (inactive); in experiment [2] it was 106% (inactive); in experiment [3], 85.4% (inactive); in experiment [4], 93.7% (inactive); in experiment [5], 94.1% (inactive); in experiment [6] it was 90.5% (inactive). The growth in experiment [7] was 96.9% (inactive); in experiment [8] it was 85.4% (inactive); in [9] it was 39.8% (inactive); in experiment [10], 93.5% (inactive).

Regarding `C=C(C)[C@@H]1CC[C@]2(C)[C@H](CC=C3[C@@H]4CC(C)(C)CC[C@]4(C(=O)NCC#CCN4CCN(C)CC4)CC[C@]32C)[C@@]1(C)CCC#N`, the growth in [1] is 21.4% (inactive); in experiment [2] it was 26.8% (inactive); in [3], 67% (inactive); in experiment [4], 72.5% (inactive); in experiment [5] it was 53.6% (inactive); in [6], 37.3% (inactive). The growth in [7] is 53.4% (inactive); in [8], 79% (inactive); in [9], 12.3% (inactive); in experiment [10], 96.9% (inactive).

Take `C(=C(\C1=NCCN1)n1cnc2ccccc21)/c1ccc2ccccc2c1`: the growth in experiment [1] was 61.1% (inactive); in experiment [2], 91.7% (inactive); in experiment [3], 72.9% (inactive); in [4], 81.3% (inactive); in [5] it was 87.3% (inactive); in experiment [6], 33.5% (inactive). Moreover, the growth is 63% (inactive) in experiment [7], 77.2% (inactive) in [8], 71.5% (inactive) in experiment [9] and 79.4% (inactive) in [10].

As to `C#C[C@]1(O)CC[C@H]2[C@@H]3CC=C4c5sc(-c6cccc(F)c6)nc5CC[C@]4(C)[C@H]3CC[C@@]21C`, the growth in experiment [1] was 53.5% (inactive); in experiment [2] it was 78.4% (inactive); in [3], 70% (inactive); in experiment [4] it was 87.3% (inactive); in experiment [5] it was 75% (inactive); in experiment [6], 68.7% (inactive). Moreover, the growth in [7] was 96.4% (inactive); in experiment [8] it was 74.9% (inactive); in [9] it was 80.8% (inactive); in experiment [10], 81.1% (inactive).

In the case of `C=C(C)[C@@H]1CC[C@]2(C(=O)NCCCN(CCC#N)CCC#N)CC[C@]3(C)[C@H](CC[C@@H]4[C@@]5(C)CCC(=O)C(C)(C)[C@@H]5CC[C@]43C)[C@@H]12`, the growth was 96.4% (inactive) in [1]; 106% (inactive) in experiment [2]; 99.9% (inactive) in experiment [3]; 88.9% (inactive) in experiment [4]; 97.7% (inactive) in [5]; 93.1% (inactive) in experiment [6]. Besides, the growth in experiment [7] is 99.1% (inactive); in [8] it was 88.3% (inactive); in [9] it was 99.3% (inactive); in experiment [10], 104% (inactive).

As to `O=c1oc2ccc(-c3ccc(F)cc3F)cc2c(=O)n1-c1ccc(F)c(F)c1`, the growth in [1] is 3.09% (active); in [2], 88.8% (inactive); in [3], 14.9% (inactive); in [4] it was 12.2% (inactive); in [5], 11.9% (inactive); in experiment [6] it was 13.3% (inactive). Also, the growth in [7] is -77.4% (active); in experiment [8], -12.8% (active); in [9], 17.8% (inactive); in [10], 19.9% (inactive).

With `COc1ccc(Cn2cc3c(c2-c2cc(OC)c(OC)c(OC)c2)CCCc2cnoc2-3)cc1N`, the growth is 26.8% (inactive) in experiment [1]; 14.6% (inactive) in experiment [2]; -14.5% (active) in experiment [3]; 28.7% (inactive) in experiment [4]; 32.6% (inactive) in [5]; 35.5% (inactive) in experiment [6]. The growth in experiment [7] was 23.1% (inactive); in [8], 41.5% (inactive); in [9], 45.1% (inactive); in experiment [10], 65.9% (inactive).

Regarding `COc1cc(/C=C/C(=O)c2ccc(N3CCN(C)CC3)cc2)ccc1F`, the growth in experiment [1] is 36.4% (inactive); in experiment [2], 46.5% (inactive); in experiment [3], 58% (inactive); in [4], 66.9% (inactive); in [5], 76.2% (inactive); in experiment [6] it was 61.5% (inactive). In addition, the growth in experiment [7] was 95.6% (inactive); in [8] it was 88.6% (inactive); in experiment [9], 17.8% (inactive); in experiment [10], 98.3% (inactive).

On to `COc1ccc(N2C(=O)c3cc(OC)c(OC)cc3NC2SCc2ccccc2)cc1` (stereo not given), for which the growth in [1] was 96.1% (inactive); in experiment [2], 116% (inactive); in [3], 112% (inactive); in [4] it was 109% (inactive); in [5] it was 108% (inactive); in experiment [6], 102% (inactive). The growth in experiment [7] was 97% (inactive); in [8], 93.8% (inactive); in experiment [9] it was 94.8% (inactive); in experiment [10], 96.9% (inactive).

In the case of `CS(=O)(=O)c1ccc2c(c1)c1c(n2Cc2ccc(Cl)cc2)CCCC1`, the growth was 54.9% (inactive) in experiment [1]; 75.5% (inactive) in experiment [2]; 75.4% (inactive) in experiment [3]; 72.3% (inactive) in experiment [4]; 68.1% (inactive) in experiment [5]; 51.9% (inactive) in experiment [6]. Further, the growth is 82.4% (inactive) in experiment [7], 43.2% (inactive) in [8], 81.5% (inactive) in experiment [9] and 87.2% (inactive) in experiment [10].
